Data published in the supplement of paper PMC12067093, “Discovery and optimisation of a covalent ligand for TRIM25 and its application to targeted protein ubiquitination” (Chemical Science, 2025).
Of roughly 21,000 targets only a part is listed; those with the largest changes were picked by preference.

Compound: CC1Cc2ccccc2N1C(=O)C1CCCN(C1)C(=O)CCl (mixture of isomers) [TRIM25 ligand 11 (diastereomer mixture)]
Experiment: probe-labelled cysteine peptide fold change vs DMSO (competition) (log2 fold change); higher = less target engagement (more negative = stronger competition)
Details: THP-1, incubation time: 4 h
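Further: competitive chemoproteomic profiling in live THP-1 cells with an iodoacetamide desthiobiotin (IA-DTB) probe, comparing probe-labelled peptide intensities in compound-treated cells against DMSO-treated controls.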

Chain of UniProt Q9BTX1 (Q9BTX1 whole entry): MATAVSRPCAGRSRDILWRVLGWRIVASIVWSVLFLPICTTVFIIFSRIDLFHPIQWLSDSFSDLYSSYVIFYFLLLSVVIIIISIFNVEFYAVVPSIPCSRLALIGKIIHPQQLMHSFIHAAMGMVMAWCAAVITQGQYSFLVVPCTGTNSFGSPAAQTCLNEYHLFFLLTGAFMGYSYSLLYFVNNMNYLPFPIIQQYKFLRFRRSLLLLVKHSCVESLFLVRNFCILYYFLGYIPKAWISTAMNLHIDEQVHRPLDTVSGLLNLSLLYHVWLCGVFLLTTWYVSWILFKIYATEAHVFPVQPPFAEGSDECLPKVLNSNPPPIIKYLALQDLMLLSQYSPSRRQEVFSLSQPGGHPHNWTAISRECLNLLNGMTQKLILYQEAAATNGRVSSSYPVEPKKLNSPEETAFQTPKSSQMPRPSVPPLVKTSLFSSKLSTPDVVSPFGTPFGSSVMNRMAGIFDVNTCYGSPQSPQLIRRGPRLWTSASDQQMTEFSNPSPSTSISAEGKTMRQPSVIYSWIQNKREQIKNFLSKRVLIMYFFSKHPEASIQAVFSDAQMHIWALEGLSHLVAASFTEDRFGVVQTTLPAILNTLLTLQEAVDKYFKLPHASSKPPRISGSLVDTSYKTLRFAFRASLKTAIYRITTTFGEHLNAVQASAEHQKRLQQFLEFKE
Chain of UniProt Q9P032 (Q9P032 whole entry): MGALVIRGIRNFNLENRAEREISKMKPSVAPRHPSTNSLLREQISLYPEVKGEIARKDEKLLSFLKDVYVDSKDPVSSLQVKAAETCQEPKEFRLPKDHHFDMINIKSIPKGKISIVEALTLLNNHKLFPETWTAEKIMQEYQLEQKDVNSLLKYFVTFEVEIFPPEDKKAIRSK
Chain of UniProt Q96SU4 (Q96SU4 whole entry, looked up): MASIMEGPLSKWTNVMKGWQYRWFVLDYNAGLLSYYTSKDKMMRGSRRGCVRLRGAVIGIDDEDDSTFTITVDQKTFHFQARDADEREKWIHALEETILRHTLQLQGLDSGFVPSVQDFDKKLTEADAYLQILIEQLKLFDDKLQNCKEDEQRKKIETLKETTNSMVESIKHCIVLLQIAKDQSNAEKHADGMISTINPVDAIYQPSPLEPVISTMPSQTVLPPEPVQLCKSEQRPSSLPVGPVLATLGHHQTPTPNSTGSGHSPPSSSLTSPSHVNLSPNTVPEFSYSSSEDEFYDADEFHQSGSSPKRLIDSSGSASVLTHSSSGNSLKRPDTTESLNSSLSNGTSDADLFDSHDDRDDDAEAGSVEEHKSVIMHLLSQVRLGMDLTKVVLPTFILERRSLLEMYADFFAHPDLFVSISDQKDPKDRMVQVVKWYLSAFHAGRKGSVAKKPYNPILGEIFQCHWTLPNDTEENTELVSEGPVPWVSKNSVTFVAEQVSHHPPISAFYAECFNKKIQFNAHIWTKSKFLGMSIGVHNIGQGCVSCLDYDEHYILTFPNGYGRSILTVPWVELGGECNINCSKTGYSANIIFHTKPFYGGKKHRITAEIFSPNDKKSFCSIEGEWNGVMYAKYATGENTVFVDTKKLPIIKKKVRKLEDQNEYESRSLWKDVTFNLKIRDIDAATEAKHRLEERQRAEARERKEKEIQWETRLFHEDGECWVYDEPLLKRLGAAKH
Chain of UniProt Q6KC79 (Q6KC79 whole entry, looked up): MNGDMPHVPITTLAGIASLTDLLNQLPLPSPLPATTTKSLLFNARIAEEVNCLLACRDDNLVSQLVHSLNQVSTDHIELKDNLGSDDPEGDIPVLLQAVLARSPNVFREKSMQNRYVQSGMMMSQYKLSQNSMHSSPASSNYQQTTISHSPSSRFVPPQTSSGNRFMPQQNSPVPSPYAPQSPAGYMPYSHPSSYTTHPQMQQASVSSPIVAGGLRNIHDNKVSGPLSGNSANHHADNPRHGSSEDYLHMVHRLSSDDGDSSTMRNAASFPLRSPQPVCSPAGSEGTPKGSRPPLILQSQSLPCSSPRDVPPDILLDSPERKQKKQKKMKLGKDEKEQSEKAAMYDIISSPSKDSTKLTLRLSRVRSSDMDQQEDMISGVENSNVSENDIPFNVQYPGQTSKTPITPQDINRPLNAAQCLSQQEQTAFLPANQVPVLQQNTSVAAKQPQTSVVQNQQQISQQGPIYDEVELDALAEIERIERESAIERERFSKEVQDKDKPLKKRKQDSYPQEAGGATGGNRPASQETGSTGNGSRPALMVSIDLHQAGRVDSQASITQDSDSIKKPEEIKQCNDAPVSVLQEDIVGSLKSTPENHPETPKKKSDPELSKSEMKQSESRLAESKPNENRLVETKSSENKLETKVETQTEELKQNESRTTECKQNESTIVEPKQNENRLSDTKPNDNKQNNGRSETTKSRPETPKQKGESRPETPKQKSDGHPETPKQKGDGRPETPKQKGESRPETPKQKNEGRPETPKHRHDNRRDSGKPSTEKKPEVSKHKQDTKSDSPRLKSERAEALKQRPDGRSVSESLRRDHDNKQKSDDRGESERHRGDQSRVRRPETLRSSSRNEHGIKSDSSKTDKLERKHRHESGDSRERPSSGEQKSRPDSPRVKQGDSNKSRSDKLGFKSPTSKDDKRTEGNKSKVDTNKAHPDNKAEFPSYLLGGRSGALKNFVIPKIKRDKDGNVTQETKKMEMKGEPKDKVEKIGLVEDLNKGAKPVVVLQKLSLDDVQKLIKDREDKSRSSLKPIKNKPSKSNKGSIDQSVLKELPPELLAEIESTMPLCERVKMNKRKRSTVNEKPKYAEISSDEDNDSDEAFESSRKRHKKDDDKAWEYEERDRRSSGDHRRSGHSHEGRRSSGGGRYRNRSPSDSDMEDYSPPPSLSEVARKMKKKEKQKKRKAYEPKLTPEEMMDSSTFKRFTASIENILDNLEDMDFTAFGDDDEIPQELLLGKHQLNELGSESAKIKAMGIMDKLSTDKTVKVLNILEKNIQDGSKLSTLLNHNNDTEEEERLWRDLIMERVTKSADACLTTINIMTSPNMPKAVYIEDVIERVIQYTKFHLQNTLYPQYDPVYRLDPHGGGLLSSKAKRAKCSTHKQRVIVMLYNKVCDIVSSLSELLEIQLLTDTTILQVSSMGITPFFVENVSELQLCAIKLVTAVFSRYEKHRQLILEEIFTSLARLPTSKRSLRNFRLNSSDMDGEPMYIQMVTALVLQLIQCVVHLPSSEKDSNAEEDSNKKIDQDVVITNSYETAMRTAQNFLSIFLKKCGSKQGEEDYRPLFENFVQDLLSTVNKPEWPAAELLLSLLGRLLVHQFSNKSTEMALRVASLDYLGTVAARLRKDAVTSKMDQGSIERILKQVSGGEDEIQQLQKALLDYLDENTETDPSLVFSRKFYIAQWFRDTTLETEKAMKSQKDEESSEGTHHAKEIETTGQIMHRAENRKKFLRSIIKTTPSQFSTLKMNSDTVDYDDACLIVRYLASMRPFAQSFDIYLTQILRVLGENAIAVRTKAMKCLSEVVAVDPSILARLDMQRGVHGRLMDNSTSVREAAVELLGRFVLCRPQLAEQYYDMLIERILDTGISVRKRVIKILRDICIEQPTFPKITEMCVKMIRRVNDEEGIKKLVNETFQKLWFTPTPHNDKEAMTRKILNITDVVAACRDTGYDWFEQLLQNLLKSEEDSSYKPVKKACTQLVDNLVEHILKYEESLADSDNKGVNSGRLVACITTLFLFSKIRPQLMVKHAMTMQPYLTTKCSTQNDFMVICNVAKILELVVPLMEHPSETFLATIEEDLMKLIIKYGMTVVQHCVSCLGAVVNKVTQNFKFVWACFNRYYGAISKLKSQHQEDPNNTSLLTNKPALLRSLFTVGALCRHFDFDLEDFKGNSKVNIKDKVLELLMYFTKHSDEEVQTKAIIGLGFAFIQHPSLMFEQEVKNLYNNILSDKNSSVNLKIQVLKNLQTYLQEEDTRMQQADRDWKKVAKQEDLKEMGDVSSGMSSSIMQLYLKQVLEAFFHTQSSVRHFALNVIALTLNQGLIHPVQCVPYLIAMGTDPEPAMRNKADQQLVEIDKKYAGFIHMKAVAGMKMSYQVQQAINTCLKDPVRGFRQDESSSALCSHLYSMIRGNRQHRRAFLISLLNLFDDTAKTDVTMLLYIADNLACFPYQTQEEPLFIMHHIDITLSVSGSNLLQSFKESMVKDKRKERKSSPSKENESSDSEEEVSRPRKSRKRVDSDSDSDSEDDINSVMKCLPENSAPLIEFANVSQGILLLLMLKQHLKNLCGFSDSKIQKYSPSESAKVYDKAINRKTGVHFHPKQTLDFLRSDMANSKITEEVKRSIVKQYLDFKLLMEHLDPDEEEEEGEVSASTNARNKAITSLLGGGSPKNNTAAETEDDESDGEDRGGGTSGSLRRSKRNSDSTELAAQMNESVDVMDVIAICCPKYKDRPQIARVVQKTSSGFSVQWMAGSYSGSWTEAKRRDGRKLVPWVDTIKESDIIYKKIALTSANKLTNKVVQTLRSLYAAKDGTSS
Chain of UniProt P19404 (P19404 whole entry): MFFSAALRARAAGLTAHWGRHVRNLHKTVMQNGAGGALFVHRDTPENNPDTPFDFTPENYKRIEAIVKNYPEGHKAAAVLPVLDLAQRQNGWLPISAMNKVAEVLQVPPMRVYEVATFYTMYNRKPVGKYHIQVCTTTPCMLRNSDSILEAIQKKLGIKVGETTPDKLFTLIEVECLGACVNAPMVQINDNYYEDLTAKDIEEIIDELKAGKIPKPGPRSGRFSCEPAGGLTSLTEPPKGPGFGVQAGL
Chain of UniProt Q99497 (Q99497 whole entry, looked up): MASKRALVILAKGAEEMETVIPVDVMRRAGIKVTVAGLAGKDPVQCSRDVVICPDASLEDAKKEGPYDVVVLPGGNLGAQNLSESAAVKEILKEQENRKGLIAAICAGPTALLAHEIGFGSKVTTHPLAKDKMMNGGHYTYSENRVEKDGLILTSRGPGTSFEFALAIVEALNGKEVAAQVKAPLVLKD
Chain of UniProt P68402 (P68402 whole entry, looked up): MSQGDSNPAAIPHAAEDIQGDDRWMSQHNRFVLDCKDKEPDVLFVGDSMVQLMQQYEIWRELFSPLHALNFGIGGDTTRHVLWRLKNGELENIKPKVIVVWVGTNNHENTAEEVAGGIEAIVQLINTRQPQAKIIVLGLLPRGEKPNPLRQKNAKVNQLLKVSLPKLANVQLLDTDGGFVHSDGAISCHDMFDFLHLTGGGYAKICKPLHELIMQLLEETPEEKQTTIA

Row | Target | probe-labelled cysteine peptide fold change (10 µM) | probe-labelled cysteine peptide fold change (50 µM)
1 | PCBP1_Q15365_293_GYWASLDASTQTTHELTIPNNLIGCIIGR (UniProt Q15365) | -0.0964 | -0.174
2 | NOC4L_Q9BVI4_509_KGPEPVPLEFIPAQGLLGRPGELCAQHFTLS (UniProt Q9BVI4) | 0.0196 | -0.199
3 | NIT2_Q9NQR4_153_VGLGICYDMR (UniProt Q9NQR4) | -0.261 | -1.18
4 | NDRG1_Q92597_289_MADCGGLPQISQPAK (UniProt Q92597) | -0.006 | -0.0335
5 | NUP155_O75694_373_LYFSTCPFR (UniProt O75694) | 0.15 | 0.262
6 | NDUFV2_P19404_135+140_YHIQVCTTTPCMLR (UniProt P19404) | 0.0444 | -0.234
7 | NUTF2_P61970_80_IQHSITAQDHQPTPDSCIISMVVGQLKADEDPIMGFHQMFLLK (UniProt P61970) | -0.758 | -0.409
8 | NLRX1_Q86UT6_713_CTVVAAVLGSGR (UniProt Q86UT6) | -0.136 | 0.223
9 | NOP2_P46087_393_ILDMCCAPGGK (UniProt P46087) | -0.0381 | -0.0998
10 | PADI2_Q9Y2J8_629_GLLEPLGLECTFIDDISAYHK (UniProt Q9Y2J8) | 0.0551 | 0.0618
11 | PARK7_Q99497_46_VTVAGLAGKDPVQCSR (UniProt Q99497) | -0.13 | -0.213
12 | P3H1_Q32P28_123_CLGPPAAHSLSEEMELEFR (UniProt Q32P28) | 0.411 | 0.646
13 | NEK1_Q96PY6_276_FLSPQLIAEEFCLK (UniProt Q96PY6) | 0.0381 | 0.161
14 | OSBPL3_Q9H4L5_114_CIDLDTEEHIYHLK (UniProt Q9H4L5) | -0.0859 | 0.0383
15 | NEMF_O60524_575_YLTPGDIYVHADLHGATSCVIK (UniProt O60524) | 0.0554 | 0.13
16 | NUP155_O75694_667_HNGICIYFSR (UniProt O75694) | -0.0348 | 0.207
17 | NLRX1_Q86UT6_779_DLRDLLLHDQCQITTLR (UniProt Q86UT6) | -0.173 | -0.114
18 | NSUN6_Q8TEA1_242_ILDLCAAPGGK (UniProt Q8TEA1) | 0.157 | -0.0703
19 | NFIX_Q14938_6_MYSPYCLTQDEFHPFIEALLPHVR (UniProt Q14938) | 0.072 | -0.567

Row | Target | probe-labelled cysteine peptide fold change (10 µM) | probe-labelled cysteine peptide fold change (50 µM)
20 | P4HB_P07237_53+56_YLLVEFYAPWCGHCK (UniProt P07237) | -0.316 | -0.77
21 | NSUN5_Q96P11_308_YHEVHYILLDPSCSGSGMPSR (UniProt Q96P11) | -0.725 | -0.0597
22 | PDPR_Q8NCN5_357_LVNCPETFTPDMR (UniProt Q8NCN5) | -0.0721 | 0.18
23 | NUDT14_O95848_12_CAASPYLRPLTLHYR (UniProt O95848) | -0.125 | 0.0208
24 | PAICS_P22234_100_CGETAFIAPQCEMIPIEWVCR (UniProt P22234) | 0.00496 | 0.1
25 | NSUN2_Q08J23_673+678_YEPDSANPDALQCPIVLCGWR (UniProt Q08J23) | 0.0479 | 0.0634
26 | NIPBL_Q6KC79_304_GSRPPLILQSQSLPCSSPR (UniProt Q6KC79) | 0.204 | 0.00224
27 | NDC1_Q9BTX1_9_ATAVSRPCAGR (UniProt Q9BTX1) | 0.00914 | -0.136
28 | NT5DC1_Q5TFE4_139_YYFYDNYFDLPGALLCAR (UniProt Q5TFE4) | 0.416 | 0.718
29 | NUDC_Q9Y266_188_WTQTLSELDLAVPFCVNFR (UniProt Q9Y266) | -0.0574 | 0.00376
30 | OSBPL9_Q96SU4_577_SILTVPWVELGGECNINCSK (UniProt Q96SU4) | 0.311 | 0.198
31 | NID1_P14543_679_EGSPDALQNPCYIGTHGCDTNAACRPGPR (UniProt P14543) | 0.112 | -0.182
32 | PDCD4_Q53EL6_288_GTVDCVQAR (UniProt Q53EL6) | 0.164 | 0.233
33 | NUP93_Q8N1F7_328_CGDLLAASQVVNR (UniProt Q8N1F7) | 0.0268 | 0.221
34 | NDUFAF4_Q9P032_87_AAETCQEPK (UniProt Q9P032) | -0.0492 | -0.243
35 | NUP160_Q12769_529_NLQQEFWCK (UniProt Q12769) | 0.248 | 0.177
36 | NFX1_Q12986_295_STCDSENLAVINK (UniProt Q12986) | 0.0624 | -0.0282
37 | NFRKB_Q6P4R8_17_MDSLDHMLTDPLELGPCGDGHGTR (UniProt Q6P4R8) | -0.196 | -1.37
38 | PAFAH1B2_P68402_206_ICKPLHELIMQLLEETPEEK (UniProt P68402) | -0.486 | -0.692
